Only some compounds are listed: those with a hit (about 27% of all), similar ones and a draw of the others.
CYP2C9 inh: blockers of cytochrome P450 2C9 activity – biochemical, luminescence, ADME assay, primary screen | P11712 | CYP2C9 Supersomes, luciferin-H conversion | inhibition, % at 5 µM | 96,000 tested, 20% active | AID 777, 2007;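 active = blocking of liver enzyme CYP2C9 beyond about 50% at 5 µM, limit read from the data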
CYP2C19 inh: blockers of cytochrome P450 2C19 activity – biochemical, luminescence, ADME assay, primary screen; 96,000 tested, 21% active; CYP2C19 Supersomes, luciferin-H EGE luminescence, 30 min; AID 778, 2007; P33261; inhibition, % at 5 µM;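 active = CYP2C19 inhibition above a set limit at 5 µM in the primary screen, cut at about 50% in these data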
CYP2C19 act: human CYP2C19 activators, primary screen, biochemical, luminescence | AID 1025, 2008 | activation factor at 5 µM | recombinant CYP2C19, luciferin-H EGE luminescence; hits give high values; 0 = fully inhibited enzyme, 1 = untreated enzyme | Cytochrome P450 2C19 (Homo sapiens), P33261 | 96,000 tested, under 10 active;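 active = activation factor of at least 2 at 5 µM in the primary screen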
CYP2C9 activ: human CYP2C9 activators, primary screen, biochemical, luminescence. Cytochrome P450 2C9 (Homo sapiens), P11712. recombinant CYP2C9, luciferin-H conversion; hits give high values; factor 1 = untreated enzyme, 0 = blocked. activation factor at 5 µM. 96,000 tested, 1.4% active. AID 1024, 2008;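 active = activation factor of 2 or more for CYP2C9 at a 5 µM dose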
Cav3 T inh: Cav3.2 calcium influx blockers – cell-based, Fluo-4 calcium fluorescence, FDSS, MLSMR library, primary screen | 100,000 tested, 4% active | B-score at 10 µM | Cav3.2-expressing cells; hits give low values | Voltage-dependent T-type calcium channel subunit alpha-1H (Homo sapiens), O95180 | AID 449739, 2010;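 active = single-dose well whose peak fluorescence ratio is a statistical outlier from its plate by either plate-standardised score or position-corrected B-score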
Hits are given with their value; n = inactive; x = not tested or not shown.

SMILES | CYP2C9 inh | CYP2C19 inh | CYP2C19 act | CYP2C9 activ | Cav3 T inh
COc1ccc(-c2ccc(C3C(C#N)=C(N)Oc4n[nH]c(C)c43)o2)cc1 (stereo not given) | n | n | n | n | n
CCOC(=O)c1c(-c2ccccc2)csc1NC(=O)c1nn(CC)cc1Br | n | n | n | n | n
COCCN(CC(=O)NCc1ccc(F)cc1)C(=O)CCC(=O)Nc1ccccn1 | n | n | n | n | x
COc1ccc(S(=O)(=O)N(CCc2ccccc2)CC(=O)O)cc1C | 73.0 | 61.9 | n | n | n
CCC(C)[C@H](NC(=O)NC1CCCc2ccccc21)C(=O)O (stereo not given in full) | n | n | n | n | n
Cc1ccc(OCCN2CCN(c3ncnc4sc(C)c(C)c34)CC2)cc1 | 89 | 86 | n | n | -3.6
COc1ccc(Cn2c3nc4ccccc4nc3c3c(=O)n(Cc4ccco4)c(C)nc32)cc1 | n | n | n | n | x
CCCn1c(N)c(N(C)C)c(=O)n(CC(=O)Nc2ccc(OC(F)(F)F)cc2)c1=O | n | n | n | n | n
CCOC(=O)C1CCN(Cc2ccc(F)cc2F)CC1 | n | n | n | n | n
CCOC(=O)c1c(NC(=O)COC)sc2c1CCCC2 | 58 | n | n | n | n
Cc1nn(Cc2ccccc2Cl)c(C)c1NC(=O)NC12CC3CC(CC(C3)C1)C2 | n | n | n | n | -7.56
CC(C)N(Cc1nc(-c2ccc(Cl)cc2)no1)C(=O)CCC1CCCC1 | n | n | n | n | n
Cc1cccc(N(CC(=O)NC2CCCCC2)C(=O)c2ccc(C)s2)c1 | 59.7 | n | n | n | n
O=C(NCCC1=CCCCC1)C1COc2ccccc2O1 (stereo not given) | 58 | 87 | n | n | n
COc1ccc(CNC(=O)C2CSC(=O)C2)cc1 (stereo not given) | n | n | n | n | n
Cc1cccc(NC(=S)NNC(=O)c2nn(C)cc2Cl)c1 | n | 61 | n | n | n
Cc1nc2c([nH]c3ccc(Br)cc32)s1 | n | n | n | n | n
O=C(c1ccco1)N1CCN(c2cc(C(F)(F)F)nc3ncnn23)CC1 | n | n | n | n | n
Cc1cc(=O)[nH]c(Cc2ccc(OC(C)C)cc2)n1 | n | n | n | n | n
Cc1ccccc1Cn1nc(C)c(NC(=O)c2noc3c2CC(C(C)(C)C)CC3)c1C (stereo not given) | n | n | n | n | -4.69
Cc1ccc(C)c(NC(=S)NCCc2ccc(S(N)(=O)=O)cc2)c1 | x | x | x | x | n
Clc1ccc(C2=CSC3=NCCN23)cc1Cl | n | 71 | n | n | n
Cc1cc(C(=O)CN(Cc2ccc(F)cc2)S(=O)(=O)c2ccc3c(c2)OCCO3)c(C)n1C | 66 | 60 | n | n | -2.9
CC(C)n1c(SCCCc2ccccc2)nc2c1c(=O)[nH]c(=O)n2C | n | n | n | n | n
CCN(CC)S(=O)(=O)c1cccc(NC(=O)C(=O)c2c(-c3ccccc3)cc3ccccn23)c1 | 65 | 57 | n | n | x
SMILES | CYP2C9 inh | CYP2C19 inh | CYP2C19 act | CYP2C9 activ | Cav3 T inh
c1cc2c(cc1Cn1cnnn1)OCO2 | 56 | n | n | n | n
COc1cccc(C2CC(=O)N3CN(c4ccccc4F)CSC3=C2C#N)c1 (stereo not given) | 84 | 68 | n | n | n
CCC(C)n1c(SCC(=O)Nc2ccccc2C(F)(F)F)nc2ccsc2c1=O (stereo not given) | 71.9 | n | n | n | n
Cc1nc2ccc(CCO)cc2s1 | x | x | x | x | n
O=C(CN1CCCN(S(=O)(=O)c2ccc(Br)s2)CC1)Nc1ccc(Cl)cc1 | n | 88.3 | n | n | n
CC1(C)CC(=O)N(c2ccccc2)C1(C)O (stereo not given) | n | n | n | n | n
CC(C)C(=O)Nc1nnn(C)n1 | n | n | n | n | n
CCC(=O)NCCn1ccc2ccccc21 | n | n | n | n | n
CCOc1ccc(C(=O)Nc2cc(-c3nc4ccccc4[nH]3)ccc2C)cc1[N+](=O)[O-] | 65 | 82 | n | n | x
C=C(C)CSc1nc2nc(C)c(Br)cc2[nH]1 | n | 55 | n | n | n
CC(NC(=O)c1ccco1)c1cccc2ccccc12 (stereo not given) | x | x | x | x | n
N#CCC(=O)N1CCCCCC1 | n | n | n | n | x
CCC(C)(C)NC(=O)CN(C(=O)c1snc(C(N)=O)c1N)c1ccc2c(c1)OCCO2 | 64 | n | n | n | n
Cc1cc(S(=O)(=O)NCC(c2ccccc2)c2ccccc2)ccc1-n1cnnn1 | n | n | n | n | n
O=C(c1ccc2c3c(cccc13)CC2)N1CCN(c2ncccn2)CC1 | x | x | x | x | n
COC(=O)[C@@]1(Cc2ccc(OC)cc2)[C@H]2c3cc(C(=O)N4CCCC4)n(Cc4c(CO)[nH]cc(C)c4=O)c3C[C@H]2CN1C(=O)c1ccccc1 | x | x | x | x | n
Cc1ccc2c(c1)nnn2C1CCN(CC(=O)Nc2ccc3c(c2)OCCO3)CC1 | 50 | n | n | n | n
CCc1ccccc1Nc1nc(N)nc(CSCC(=O)c2cc(C)n(C)c2C)n1 | 66 | 85 | n | n | n
COc1ccc(CC(=O)Nc2c3c(nn2C(C)(C)C)CS(=O)C3)cc1 (stereo not given) | n | n | n | n | x
O=C(COC(=O)c1cccnc1SCC(=O)NCc1ccccc1)NCc1ccccc1 | n | 68 | n | n | n
Cc1cc(C)cc(NS(=O)(=O)c2cnc(Cl)c(Cl)c2)c1 | 86.2 | 100.0 | n | n | -5.58
CC(=C/c1ccccc1)/C=N/n1cnnc1 | n | 94 | n | n | n
CC(=O)Cc1nsc(NC(=O)c2c(-c3ccccc3Cl)noc2C)n1 | 75 | n | n | n | n
Clc1ccccc1CN(Cc1ccco1)Cc1nnnn1C1CCCC1 | x | x | x | x | n
CCn1c(SCC(=O)c2ccccc2)nnc1-c1cnccn1 | n | 54 | n | n | n
COCCn1c(Cc2ccccc2)nnc1SCC(=O)NC(C)C | n | n | n | n | n
COc1cccc(Nc2ncnc3c2cnn3C)c1 | n | n | n | n | n
